Drawing on PubChem BioAssay (NCATS), this text covers Potency and activity change, negative = cytotoxic for 40 molecules.

The structures appear in SMILES notation. Results filed as inconclusive are left out. Where a call stands in place of a potency, no number is given. A number with no mark means an inactive call. Activity calls are given as the source filed them. Calls follow the shape of the dose curve; as a rule, active = well fitted cell-killing curve with a large enough effect; inconclusive = small, poorly fitted or top-dose-only effect; inactive = no such curve, though single readings can be large or run the other way.
Potency is read from the fitted curve at half-maximal effect.

The assay in a line: qHTS of pediatric cancer cell lines to identify multiple opportunities for drug repurposing: Primary screen for Saos-2 cells (AID 1347097). Also: nearly all actives have a fitted effect of over 40% in size. The settings on record: Saos-2 viability, CellTiter-Glo ATP luminescence, 48 h; series mostly up to 46 µM. An excerpt:
Drug repurposing or repositioning has been offered as a strategy for drug development in oncology programs. This approach has special potential for childhood cancers and other rare or orphan diseases, where the expected return on new drug development has been a disincentive to pharmaceuticals. […] In this project we exploit the poly-pharmacology of drugs to discover new indications via phenotypic screening of a panel of 19 well-characterized cell lines derived from solid tumors seen in children and adolescents. The goal is to identify approved drugs with previously unrecognized anticancer properties that has the potential to reveal new mechanisms and biological processes involved in carcinogenesis or drug resistance. We employed a titration-based paradigm (quantitative high-throughput screening or qHTS), where all compounds were tested at multiple concentrations for their effect on cell viability. Concentration-response curves (CRCs) were derived directly from the primary screen, and both potency and efficacy values were used to identify compounds with robust bioactivity profiles. We screened the NIH Chemical Genomics Center (NCGC) Pharmaceutical Collection (NPC) and Mechanism Interrogation Plate (MIPE) small molecule collections of approved and investigational compounds against these cell lines; and measured metabolically active cells after 48 hours of compound treatment as a proxy for cell viability. […] Assay Submitter: Nathalia J. Martinez, National Center for Advancing Translational Sciences, National Institutes of Health, Rockville, MD, USA; email: natalia.martinez@nih.gov Shen, M et al. Quantitative high-throughput phenotypic screening of pediatric cancer cell lines identifies multiple opportunities for drug repurposing. Oncotarget 2017 Dec 19;9(4):4758-4772. PMID 29435139.
The cells were obtained from University of North Carolina (UNC), Pediatric Preclinical Testing Program (PPT), and Coriell Institute (CI). qHTS cell viability assay: Cells were assayed in growth media at a density of 500-1,000 cells/well. Five microliters of cells were dispensed into 1,536-well, white, solid-bottom, TC-treated plates (Greiner Bio One) using a multidrop dispenser and incubated at 37 degrees C, 5% CO2, under a humidified atmosphere for 5 hours. Twenty-three nanoliters of compounds and controls (neutral control DMSO or positive control bortezomib at final concentration of 2.3 µM) were subsequently transferred by Kalypsys pintool. For primary screens, the MIPE collection was tested at 11-point dilutions (final concentrations range from 0.78 nM to 46 µM) and the NPC collection at 8-point dilutions (final concentrations range from 0.59 nM to 46 µM). Compounds tested in follow-up screens were assayed at 11-point dilutions. Cells were incubated for 48 hours, followed by addition of 3 µL of CellTiter-Glo (Promega). After a 15 min incubation at room temperature, samples were analyzed for luminescence intensity using a ViewLux High-throughput CCD imager equipped with clear filters.
(In general: Quantitative high-throughput screening tests each substance at several concentrations.)
With `Cc1[nH]cnc1CN1CCc2c(c3ccccc3n2C)C1=O`, the Potency result was “inactive”.
Still for that read-out and setting: the same measure for `CCC1C(=O)OCC1Cc1cncn1C` (stereo not given): “inactive”; for `Nc1nc2ccc([N+](=O)[O-])cc2s1`: “inactive”; for `CN(C)[C@@H]1C(=O)C(C(=O)NCN2CCCC2)=C(O)[C@@]2(O)C(=O)C3=C(O)c4c(O)cccc4[C@@](C)(O)C3C[C@@H]12` (stereo not given in full): “inactive”.
On the same count and under the same terms, the same measure for `CCCCCCOc1ccccc1C(N)=O`: “inactive”; for `CCCCCCCCCCCCOCCO`: “inactive”.
On to `O=C(O)Cc1cccc(-c2cc(CCCCCCc3ccc(O[C@H]4O[C@H](CO)[C@@H](O)[C@H](O)[C@@H]4O)c(-c4cccc(CC(=O)O)c4)c3)ccc2O[C@H]2O[C@H](CO)[C@@H](O)[C@H](O)[C@@H]2O)c1`, for which the activity change, negative = cytotoxic is 9.71% [at 0.597 µM].
As for `CNC(=O)c1c(I)c(NC(=O)CCCCC(=O)Nc2c(I)c(C(=O)O)c(I)c(C(=O)NC)c2I)c(I)c(C(=O)O)c1I`, the Potency result was “inactive”.
On to `C[N+]1(C)[C@@H]2CC(OC(=O)[C@H](CO)c3ccccc3)C[C@H]1[C@@H]1O[C@@H]12` (stereo not given in full), for which the Potency result was “inactive”.
Same read-out and setting: the same measure for `CCCCC1C(=O)N(c2ccccc2)N(c2ccc(O)cc2)C1=O` (stereo not given): 16.8 µM (active); for `Nc1ccc(O)c(C(=O)O)c1`: “inactive”.
Still for that read-out and setting: to `CC(C(=O)O)c1ccc(C(=O)c2ccccc2)s1` (stereo not given) belongs “inactive”; to `C/C(=N\O)c1ccc(OCC(=O)N2CCCCC2)cc1`, “inactive”; to `Oc1c(Br)cc(Br)c2cccnc12`, 11.9 µM (active).
Same read-out and setting: to `CN(C)c1ccc(C(=C2C=CC(=[N+](C)C)C=C2)c2ccccc2)cc1` belongs 0.0531 µM (active).
Take `O=C(OCc1ccccc1)c1ccccc1`: the Potency result is “inactive”.
Consider `O=C(O)Cc1ccc(-c2ccccc2)cc1`, for which the Potency result is “inactive”.
The same measure, in the same setting: the same measure for `CCCCCCCCCCCCCCCCCC(=O)O`: “inactive”; for `CC(N)C(=O)OC(C)(C)Cc1ccc(Cl)cc1` (stereo not given): “inactive”.
For the molecule `N=C(N)N`, the Potency result was “inactive”.
Still for that read-out and setting: the same measure for `N=C1N=C(N)c2cc3ccccc3cc21`: 24.3 µM (active).
Still for that read-out and setting: to `COC(=O)c1nc(Cl)c(Cl)nc1N` belongs 2.37 µM (active); to `COC(=O)Nc1nc2ccc(C(=O)C3CC3)cc2[nH]1`, 0.841 µM (active).
The same measure, in the same setting: the same measure for `C#C[C@]1(O)CC[C@H]2[C@@H]3CCc4cc(O)ccc4[C@H]3CC[C@@]21C`: 8.41 µM (active); for `Clc1ccccc1-c1nc(-c2ccncc2)no1`: “inactive”; for `COc1ccc(-c2cc(=S)ss2)cc1`: “inactive”.
As for `c1ccc2sc(SSc3nc4ccccc4s3)nc2c1`, the Potency result is “inactive”.
Still for that read-out and setting: the same measure for `CCCSc1ccc2nc(NC(=O)OC)[nH]c2c1`: 4.22 µM (active); for `Nc1ccc(C(=O)O)c(O)c1`: “inactive”; for `O=C(O)/C=C\C(=O)O`: “inactive”.
Same read-out and setting: the same measure for `Cc1c(N)c(=O)n(-c2ccccc2)n1C`: “inactive”; for `CC(C(=O)O)c1ccc2c(c1)[nH]c1ccc(Cl)cc12` (stereo not given): “inactive”.
The same measure, in the same setting: to `COc1cc(NC(C)CCCN)c2ncccc2c1` (stereo not given) belongs 23.7 µM (active); to `COc1cccc2c1C(=O)c1c(O)c3c(c(O)c1C2=O)C[C@@](O)(C(=O)CO)C[C@@H]3O[C@H]1C[C@H](N)[C@H](O[C@@H]2CCCCO2)[C@H](C)O1`, 2.66 µM (active).
For the molecule `O=C(/C=C/c1ccccc1)NCCO`, the Potency result is “inactive”.
For `O=C(CCN1CCN(CCO)CC1)N1c2ccccc2Sc2ccc(C(F)(F)F)cc21`, the Potency entry is “inactive”.
The same measure, in the same setting: the same measure for `Cc1c(Nc2ncccc2C(=O)O)cccc1C(F)(F)F`: “inactive”; for `CN1CCN(c2cc3c(nn2)Oc2ccccc2N3C)CC1`: “inactive”.
Still for that read-out and setting: the same measure for `Nc1cc(-c2ccncc2)c[nH]c1=O`: “inactive”; for `C=CCCCCCCCCC(=O)O`: “inactive”.
